Hits are enriched below; roughly 28% of the tested compounds scored in any of these assays.
CYP2C9 inh – human CYP2C9 inhibition; P11712; CYP2C9 Supersomes, luciferin-H conversion, luminescence; inhibition, % at 5 µM; hit rate 20% among 96,000;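 active = blocking of liver enzyme CYP2C9 beyond about 50% at 5 µM, limit read from the data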
CYP2C9 act – activators of human CYP2C9. P11712. AID 1024. recombinant CYP2C9, luciferin-H conversion, luminescence; hits give high values; factor 1 = untreated enzyme, 0 = blocked. activation factor at 5 µM. hit rate 1.4% among 96,000;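 active = activation factor of 2 or more for CYP2C9 at a 5 µM dose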
Pyk2 oligo antag – Pyk2 (human) oligomerization antagonism; Q14289; Q293 cells, Pyk2 FERM NanoBiT luminescence; hits give low values; z-score (the deposit names both 25 µM and 10 µM); hit rate 0.83% among 99,000; AID 1347419;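 active = Z-score of -3 or lower, scaled per plate to the spread of control and sample wells; inactive = z-score above -3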;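 also: negative z-score means lost luminescence so less FERM oligomerization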
Target sequence (Q14289 whole entry, looked up): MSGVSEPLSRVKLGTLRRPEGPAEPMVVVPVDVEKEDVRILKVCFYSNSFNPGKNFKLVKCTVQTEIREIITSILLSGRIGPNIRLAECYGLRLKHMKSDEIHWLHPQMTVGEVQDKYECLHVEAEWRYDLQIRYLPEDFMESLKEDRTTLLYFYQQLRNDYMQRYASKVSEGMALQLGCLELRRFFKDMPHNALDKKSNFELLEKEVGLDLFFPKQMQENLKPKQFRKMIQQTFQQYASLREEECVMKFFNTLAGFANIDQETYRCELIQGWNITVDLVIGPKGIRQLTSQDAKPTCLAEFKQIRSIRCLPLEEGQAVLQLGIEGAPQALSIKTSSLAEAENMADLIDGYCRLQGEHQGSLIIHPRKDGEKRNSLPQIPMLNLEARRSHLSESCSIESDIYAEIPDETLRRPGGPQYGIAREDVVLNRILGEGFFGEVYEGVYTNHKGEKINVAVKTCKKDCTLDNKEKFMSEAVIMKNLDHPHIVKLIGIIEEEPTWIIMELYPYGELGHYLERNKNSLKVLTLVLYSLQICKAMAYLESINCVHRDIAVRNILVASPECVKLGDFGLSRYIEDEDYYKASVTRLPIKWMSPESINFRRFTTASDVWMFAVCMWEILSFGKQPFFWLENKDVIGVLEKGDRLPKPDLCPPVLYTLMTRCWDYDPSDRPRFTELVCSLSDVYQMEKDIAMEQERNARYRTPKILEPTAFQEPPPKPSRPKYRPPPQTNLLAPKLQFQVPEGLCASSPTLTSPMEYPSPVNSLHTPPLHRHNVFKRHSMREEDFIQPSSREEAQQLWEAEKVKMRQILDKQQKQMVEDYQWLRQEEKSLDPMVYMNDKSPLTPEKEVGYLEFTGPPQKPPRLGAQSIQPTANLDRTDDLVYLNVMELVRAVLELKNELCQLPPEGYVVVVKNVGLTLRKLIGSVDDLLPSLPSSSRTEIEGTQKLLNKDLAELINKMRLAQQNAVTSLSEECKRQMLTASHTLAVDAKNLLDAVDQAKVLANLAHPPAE
CYP2C19 inh – blocks human cytochrome P450 2C19; hit rate 21% among 96,000; CYP2C19 Supersomes, luciferin-H EGE luminescence, 30 min; AID 778; P33261; inhibition, % at 5 µM;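 active = CYP2C19 inhibition above a set limit at 5 µM in the primary screen, cut at about 50% in these data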
CYP2C19 activ – increases human CYP2C19 enzyme activity | recombinant CYP2C19, luciferin-H EGE luminescence; hits give high values; 0 = fully inhibited enzyme, 1 = untreated enzyme | activation factor at 5 µM | 96,000 tested, under 10 active | P33261;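 active = activation factor of at least 2 at 5 µM in the primary screen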
Of the large screens only hits and unclear results are named; the others gave an inactive call.

COc1ccc(N(CC(=O)NCc2ccco2)S(=O)(=O)c2ccc(OC)c(OC)c2)cc1	CYP2C19 inh 100
CCC(C)(C)n1nnnc1C(c1ccncc1)N1CCC(Cc2ccccc2)CC1 (stereo not drawn)	CYP2C9 inh 90.7, Pyk2 oligo antag -3.14, CYP2C19 inh 89.8
CCOc1ccc(-n2cnnn2)cc1S(=O)(=O)NCCc1ccc(OC)c(OC)c1	none
Cc1cc(C(=O)COC(=O)c2ccc3c(c2)OCO3)c(C)n1Cc1cccs1	none
Cc1cc(NC(=O)CSc2ccc3c(c2)OCCO3)no1	CYP2C19 inh 57
CCn1c(CNc2ccc(Cl)cc2)nnc1SCc1ccccc1	CYP2C9 inh 77, CYP2C19 inh 66
O=C(c1cc2ccccn2n1)N1CCN(c2ccccn2)CC1	CYP2C19 inh 55 (no result: Pyk2 oligo antag)
O=C(Nc1nnc(Cc2ccccc2)s1)c1cccs1	none
C#CC(=O)N(c1cccc(OC)c1)C(C(=O)NC1CCCC1)c1cccs1 (stereo not drawn)	CYP2C19 inh 57
O=Nc1c(O)n(Cc2ccc(Cl)c(Cl)c2)c2ccccc12	CYP2C9 inh 62, CYP2C19 inh 51
O=c1c2ccccc2nc(-c2ccc(Br)cc2)n1Cc1ccccc1	CYP2C9 inh 83
COc1ccc(CN2C(=O)c3ccccc3C(/C=N/OCc3ccc(Cl)cc3)C2=O)cc1 (stereo not drawn)	CYP2C9 inh 77.7
CN1C2CCC1CC(OC(=O)c1c[nH]c3ccccc13)C2 (stereo not drawn)	none
O=C(CCc1ccccc1)NC(NC(=S)Nc1ccc(Cl)cc1)C(Cl)(Cl)Cl (stereo not drawn)	CYP2C9 inh 92
O=C(NC(Cc1ccccc1)C(=O)NCc1ccccn1)c1ccco1 (stereo not drawn)	none
Cc1ccnc(NC(=O)c2cc(S(=O)(=O)N3CCCCC3)ccc2Cl)c1	CYP2C9 inh 88
N#Cc1ccccc1NC(=O)c1ccc(-c2ccccc2Cl)o1	none
Cc1cc(C)c2c(=O)n(CC(=O)NCCCN3CCOCC3)sc2n1	CYP2C9 inh 81 (no result: Pyk2 oligo antag)
O=C(CNc1ccc(Oc2ccccc2)cc1)N1CCOCC1	none
CC(C)NC(=O)CSCc1c(Cl)cccc1Cl	none
CC1CCCCN1C(=O)Cn1cc(/C=C2/C(=O)Nc3ccccc32)c2ccccc21 (stereo not drawn)	CYP2C9 inh 58 (no result: Pyk2 oligo antag)
Cc1c(C)n(CC(O)CN2CCCCCC2)c2ccccc12 (stereo not drawn)	CYP2C19 inh 72
Cc1ccc(NC2=NC(C(=O)Nc3ccc(C)c(C)c3)CC(=O)N2)cc1 (stereo not drawn)	none
Cc1nc2ccc(S(=O)(=O)NCC(=O)N3CCCC(C)C3)cc2s1 (stereo not drawn)	none
COc1ccc(-n2c(SCC(=O)Nc3ccc4c(c3)OCO4)nc3c(c2=O)SCC3)cc1	CYP2C9 inh 58 (no result: Pyk2 oligo antag)
CC(=O)N1CCN=C1SCc1cccc(C(F)(F)F)c1	none
Cn1c(=O)c2c(nc(SCC(=O)NCc3ccc4c(c3)OCO4)n2Cc2ccc(Cl)cc2)n(C)c1=O	none (no result: CYP2C9 inh, CYP2C9 act, CYP2C19 inh, CYP2C19 activ)
COc1ccc(S(=O)(=O)c2ccc(OC)c(OC)c2)cc1OC	CYP2C19 inh 79.1
Cn1ncc(C#N)c1/N=C/N(Cc1ccccc1)Cc1ccccc1	CYP2C9 inh 99, CYP2C19 inh 95
Cc1cccc(N(CC(N)=O)C2SC(=O)NC2=O)c1 (stereo not drawn)	none (no result: CYP2C9 inh, CYP2C9 act, CYP2C19 inh, CYP2C19 activ)
O=C(Nc1ccc(C2CCCCC2)cc1)C1CCN(c2ncccn2)CC1	none
Cc1ccnc(N2CCC(C(=O)Nc3cccc(C(F)(F)F)c3)CC2)n1	CYP2C19 inh 91.4
Cc1cc(=O)n2[nH]c(-c3ccc(C(C)(C)C)cc3)cc2n1	none
O=C(N1CCOCC1)N1CCN(c2ccccc2F)CC1	none (no result: Pyk2 oligo antag)
COC(=O)C1C(=O)OC(C)(C)C1C(C)C(=O)c1ccccc1 (stereo not drawn)	CYP2C19 inh 79.1
C#CCSc1nncn1C(=O)/C=C/c1ccccc1	none (no result: Pyk2 oligo antag)
Cn1c(SCC2CCCCC2)nnc1-c1ccncc1	CYP2C9 inh 87.2, CYP2C19 inh 99.8
COc1cc2[nH]c(=O)n(CCC(=O)N3CCc4ccccc4C3)c(=O)c2cc1OC	none
COCCn1c(C)cc(C(=O)COc2nc3ccccc3nc2C)c1C	none
CN(C)C(=O)c1c2c(nc3ccccc13)-c1ccccc1CC2	none
CCCCCCSc1cc(C)nc2ncnn12	CYP2C19 inh 66.1 (no result: Pyk2 oligo antag)
COc1ccc(N(C(=O)c2ccco2)S(=O)(=O)c2cc(OC)ccc2OC)cc1	CYP2C9 inh 72
Cc1ccc(C)c(N2CCN(c3nnnn3-c3ccccc3)CC2)c1	CYP2C9 inh 91, CYP2C19 inh 99
COCCCn1c(-c2ccc(Cl)cc2)n[nH]c1=S	CYP2C19 inh 77.3
CCOc1ccc(S(=O)(=O)N/N=C2/CC(c3ccccc3)Oc3ccccc32)cc1 (stereo not drawn)	CYP2C9 inh 88, CYP2C19 inh 56
CC1(C)CC(=O)C2=C(C1)N(c1ccccc1)C(N)=C(C#N)C2c1cccnc1 (stereo not drawn)	CYP2C9 inh 50
CCOC(=O)c1c(NC(=O)c2cc(C(C)C)on2)sc(C(C)=O)c1C	none
CC(=O)Nc1cccc(NS(=O)(=O)c2cccc3nsnc23)c1	CYP2C19 inh 57.4
CC(C(=O)Nc1cccc([N+](=O)[O-])c1)n1nnc2ccccc21 (stereo not drawn)	CYP2C9 inh 78.9, CYP2C19 inh 53.4
CC(C)SC1=NC(C)(C)C=C(/C=C/c2c(Cl)cccc2Cl)N1	CYP2C9 inh 70, CYP2C19 inh 78
CC1=CC(c2ccccc2)n2nc(N3C(=O)C4CC=CCC4C3=O)nc2N1 (stereo not drawn)	none
Cc1ccc(NC2=NCC(=O)N2Cc2ccccc2)c(C)c1	none (no result: CYP2C9 inh, CYP2C9 act, CYP2C19 inh, CYP2C19 activ)
COc1ccc2nc(SCC(=O)NC(C)(C)C)[nH]c2c1	CYP2C9 inh 66, CYP2C19 inh 85
CCOc1cc(S(=O)(=O)N2CCN(c3ccc(F)cc3)CC2)c(OCC)cc1-n1cnnn1	none
NS(=O)(=O)c1ccc(CCNC(=O)COC(=O)C2CCCN2C(=O)c2cccs2)cc1 (stereo not drawn)	CYP2C19 inh 75
Cc1ccc(C(=O)Nc2ccc(Br)c(C(F)(F)F)c2)cc1	none
OC1(c2ccc3ccccc3c2)CCN(Cc2ccccc2)C1 (stereo not drawn)	CYP2C19 inh 79.9
CCOc1cccc(Oc2ncccc2C(=O)/C(C#N)=C/N(C)C)c1	none
O=C(CSc1nc(-c2ccccc2)c(-c2ccccc2)o1)Nc1nnc(-c2ccccc2)s1	none
CS(=O)(=O)N(CC(=O)NCc1ccccn1)c1ccc2c(c1)OCCO2	none
CN1CCN(C(=O)CN(Cc2ccc(Cl)cc2)S(C)(=O)=O)CC1	CYP2C19 inh 69
CCC(=O)Nc1ccccc1C(=O)NC1CCCCC1	none

Bioassay records as filed in PubChem BioAssay.
